Assay outcomes as filed in PubChem BioAssay.
Hits are enriched below; roughly 12% of the tested compounds scored in any of these assays.
Sfp PPTase inh: qHTS Assay for Inhibitors of Bacillus subtilis Sfp phosphopantetheinyl transferase (PPTase); 4'-phosphopantetheinyl transferase ffp (Bacillus subtilis), Q9F4F7; Biochemical Sfp PPTase activity, qHTS; Potency, µM, for inactives: largest response in the series, negative = inhibition, hits mostly inhibitors; actives 3.5% (n = 310,000); AID 1490, 2009;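 note: the enzyme is Sfp with the accession as filed and its product quenches rhodamine fluorescence; 0% = enzyme reaction without inhibitor and -100% = no enzyme wells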
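Fluorescence-quenching assay: 15 nM Sfp-PPTase preincubated 15 min at room temperature with compound, then 5 uM rhodamine-CoA and 12.5 uM BHQ-2-labelled YbbR peptide added. Fluorescence (ex 525/em 598 nm) read at start and after 30 min; difference gives rate.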
HP1b chromo inh: HTS for Inhibitors of HP1-beta Chromodomain Interactions with Methylated Histone Tails | Chromobox protein homolog 1 (Homo sapiens), P83916 | AlphaScreen HP1-beta / biotin-H3K9me3 peptide binding | Potency, µM (series often up to 114 µM), inactives show at the top dose activity change, negative = inhibition, most hits filed as inhibitors | actives 0.56% (n = 390,000) | AID 540317, 2011; note: nearly all actives have a fitted effect of over 70% in size
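HP1-beta protein (50 nM final) preincubated 30 min at room temperature with biotinylated H3(1-18)K9me3 peptide (50 nM) in PBS pH 7.4, 0.01% Tween-20, then compound added for 30 min. AlphaScreen streptavidin donor/nickel chelate acceptor beads (10 ug/mL final), 30 min dark, luminescence read.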
L3MBTL1 inh: qHTS Assay for the Inhibitors of L3MBTL1; Lethal(3)malignant brain tumor-like protein 1 (Homo sapiens), Q9Y468; AlphaScreen L3MBTL1–H3K9me1 peptide binding; Potency, µM (titrated, usually from 57.1 µM), without a hit: top-dose activity, negative = inhibition, hits mostly inhibitors; actives 0.66% (n = 230,000); AID 485360, 2010; note: % is set by controls: 0 for no effect and ±100 for the full control effect; nearly all actives have a fitted effect of over 60% in size
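AlphaScreen proximity signal between nickel-chelate acceptor and streptavidin donor beads (final 10 ug/mL) reports binding of 50 nM L3MBTL1 to 75 nM biotin-H3 K9me1 peptide; complex incubated with compounds 30 min at room temperature; cefsulodin titration as control.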
JMJD2A Tudor: qHTS Assay for Inhibitors of JMJD2A-Tudor Domain; Lysine-specific demethylase 4A (Homo sapiens), O75164; AlphaScreen JMJD2A-Tudor / H3K4me3 peptide binding; Potency, µM (titrated, usually from 114 µM), without a hit: at the highest dose activity change, negative = inhibition, most hits filed as inhibitors; actives 4.4% (n = 390,000); note: % is set by controls: 0 for no effect and ±100 for the full control effect; nearly all actives have a fitted effect of over 50% in size
Target sequence (O75164 whole entry, looked up, the tested form may be a part): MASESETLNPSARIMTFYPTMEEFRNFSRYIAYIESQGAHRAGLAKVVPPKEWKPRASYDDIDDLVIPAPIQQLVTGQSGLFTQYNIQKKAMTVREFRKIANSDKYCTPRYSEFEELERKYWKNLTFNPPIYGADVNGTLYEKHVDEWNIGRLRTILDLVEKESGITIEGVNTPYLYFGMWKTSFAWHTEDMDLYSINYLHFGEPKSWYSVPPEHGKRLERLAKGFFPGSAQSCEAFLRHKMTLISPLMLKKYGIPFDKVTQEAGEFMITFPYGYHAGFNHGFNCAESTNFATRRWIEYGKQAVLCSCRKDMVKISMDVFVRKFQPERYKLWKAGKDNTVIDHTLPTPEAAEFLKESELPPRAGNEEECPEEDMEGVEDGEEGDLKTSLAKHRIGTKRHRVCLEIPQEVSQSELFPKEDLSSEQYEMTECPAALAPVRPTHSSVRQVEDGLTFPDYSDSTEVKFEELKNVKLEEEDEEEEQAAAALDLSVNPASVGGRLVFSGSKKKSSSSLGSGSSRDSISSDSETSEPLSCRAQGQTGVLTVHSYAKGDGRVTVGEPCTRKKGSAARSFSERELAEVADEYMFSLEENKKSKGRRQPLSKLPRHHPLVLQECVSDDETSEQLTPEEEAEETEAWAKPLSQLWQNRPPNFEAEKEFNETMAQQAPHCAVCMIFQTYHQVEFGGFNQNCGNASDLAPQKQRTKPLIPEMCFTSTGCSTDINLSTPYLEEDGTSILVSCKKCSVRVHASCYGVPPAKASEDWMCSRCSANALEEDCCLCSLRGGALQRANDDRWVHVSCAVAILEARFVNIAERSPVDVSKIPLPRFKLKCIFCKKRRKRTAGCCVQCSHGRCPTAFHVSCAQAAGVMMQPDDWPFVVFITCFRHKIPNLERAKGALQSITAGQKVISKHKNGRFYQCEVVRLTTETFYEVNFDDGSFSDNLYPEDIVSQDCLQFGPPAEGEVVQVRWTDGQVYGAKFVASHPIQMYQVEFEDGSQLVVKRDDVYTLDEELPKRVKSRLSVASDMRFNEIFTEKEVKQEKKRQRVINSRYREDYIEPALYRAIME
BAZ2B inh: qHTS Assay for Inhibitors of BAZ2B. Bromodomain adjacent to zinc finger domain protein 2B (Homo sapiens), Q9UIF8. AlphaScreen BAZ2B-H3K14Ac peptide displacement. Potency, µM (series often up to 114 µM), for the others: at the top dose activity change, negative = inhibition, most hits filed as inhibitors. actives 4.4% (n = 360,000). AID 504333, 2011; note: % is set by controls: 0 for no effect and ±100 for the full control effect; nearly all actives have a fitted effect of over 60% in size
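AlphaScreen displacement: compounds (up to 110uM) incubated 30 min at room temperature with a preformed 50 nM BAZ2B/50 nM biotinylated H3K14Ac peptide complex in PBS pH 7.4 with Tween-20. Donor and acceptor beads at 10 ug/mL final added, 20 min light-protected before reading.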
G9a inh: qHTS Assay for Inhibitors of Histone Lysine Methyltransferase G9a. G9a H3K9 monomethylation, AlphaScreen, 2 h. Potency, µM (doses to about 102 µM), for the others: at the top dose activity, negative = inhibition, actives largely listed as inhibitors. AID 504332, 2011. actives 8.8% (n = 350,000); note: % is set by controls: 0 for no effect and ±100 for the full control effect; nearly all actives have a fitted effect of over 75% in size
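G9a (20 nM) was preincubated 15 min with compound, then reacted 2 h at room temperature with 500 nM biotin-H3K9 peptide and 20 µM SAM. Monomethyl-H3K9 detected by AlphaScreen using anti-H3K9me1 antibody.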
The depositor's hits bear a star; u = inconclusive; x = no result shown; [ ] = another dose, or the depositor's remark. Calls come from the whole dose curve; as a rule, active = well fitted curve in the direction sought with a large enough effect; inconclusive = small, poorly fitted or top-dose-only effect, or another doubt; inactive = no such curve, though single readings can be large; an effect the other way counts as inactive or inconclusive. Potency is the fitted concentration of half-maximal effect.

SMILES	Sfp PPTase inh	HP1b chromo inh	L3MBTL1 inh	JMJD2A Tudor	BAZ2B inh	G9a inh
COc1ccc(CCNCc2ccc3c(c2)n(C)c(=O)n3C)cc1OC	x	23%	x	-4%	u	-16%[59 µM]
COC(=O)[C@@]1(Cc2ccc(OC)cc2)[C@H]2c3cc(C(=O)N(C)C)n(Cc4ccc(OC)c(OC)c4)c3C[C@H]2CN1C(=O)c1ccccc1	-19%	x	x	x	x	x
O=C(CCN1CCN(c2ccccc2F)CC1)c1ccc(Br)cc1	-26%	20%	-1%	-26%	-4%	3.2µM*
COc1ccc(OC)c(C(c2nnnn2C2CCCC2)N2CCN(c3ccccc3)CC2)c1 (stereo not given)	6%	-24%	-20%	56µM*	50µM*	32µM*
COc1ccc(C)cc1Nc1n[n+](-c2ccccc2)c(-c2c(Cl)cccc2Cl)s1	u	u	u	50µM*	16µM*	40µM*
CC1=NNC(=O)/C1=C\c1cn(-c2ccccc2)nc1-c1ccc(F)cc1	9%	-4%	-17%	-32%	-38%	10µM*
Cc1ccnc(SC2CC(=O)N(c3ccc([N+](=O)[O-])cc3)C2=O)n1 (stereo not given)	2%	52%	-2%	-5%	-24%	35µM*
CCC(c1nnnn1C1CCCCC1)N1CCN(C(=O)c2ccco2)CC1 (stereo not given)	4%	u	x	-3%	2%	u
COc1ccc(C(=O)Nc2ccc(C(=O)c3ccccc3)cc2)cc1	x	12%	x	-8%	x	x
CC(=O)c1ccc(NC(=O)c2sc(-n3nc(C)c(Cc4ccccc4)c3C)nc2C)cc1	x	36%	x	-10%	-1%	7%[59 µM]
COc1ccccc1N1CCN(S(=O)(=O)c2ccc3c(c2)NC(=O)C(C)S3)CC1 (stereo not given)	1%	23%	x	-22%	-18%	77%
NC(=S)N/N=C/c1ccc(-c2cc(Cl)ccc2Cl)o1	-24%	-9%	x	u	-2%	-6%
COc1ccc(OCc2cn(CC(=O)c3ccc(O)cc3)nn2)cc1	x	8%	x	-32%	x	x
Cc1cccc(OCCCC(=O)Nc2ccc(N3CCOCC3)cc2)c1	3%	-7%	x	-26%	-6%	13µM*
CC(C)Cc1cc(C(=O)Nc2sc3c(c2C#N)CCC3)no1	56µM*	5%	x	-4%	5%	45µM*
CCCCn1c(SCC(=O)c2c(N)n(C3CC3)c(=O)[nH]c2=O)nc2cc(S(N)(=O)=O)ccc21	x	11%	5%	-17%	5%	u
Cc1cc(=O)oc2c3c(ccc12)OCN(Cc1ccc(Cl)cc1)C3	x	28%	x	7%	9%	-50%[59 µM]
COc1ccc(C(=O)NC(=S)NNC(=O)COc2ccccc2)cc1	-11%	u	18%	-31%	13%	x
O=C(Nc1nc(-c2ccccn2)cs1)c1ccc(Cl)s1	-6%	33%	u	79µM*	22µM*	u
COc1ccc(NC2CCCN(C(=O)c3c(C)noc3C)C2)cc1 (stereo not given)	10%	24%	x	-23%	0%	40%
COC(=O)[C@@]1(Cc2ccc(F)cc2)[C@H]2c3cc(C(=O)N4CCCC4)n(CCF)c3C[C@H]2CN1C(=O)c1ccccc1	-5%	x	x	x	x	x
Cc1ccc(C(=O)NCc2ccco2)c(C)c1	13%	29%	-1%	0%	-9%	10%[59 µM]
CC(=O)c1c(C)[nH]c(C(=O)NNC(=O)c2ccc(Br)cc2)c1C	x	23%	-7%	-21%	x	x
COc1ccccc1NC(=O)c1c(NCc2ccc(OC)c(OC)c2OC)sc2c1CCC2	x	11%	x	-31%	-6%	u
COc1ccc(C(=O)NC2CCCc3ccccc32)c(OC)c1OC (stereo not given)	2%	19%	x	7%	7%	11%
SMILES	Sfp PPTase inh	HP1b chromo inh	L3MBTL1 inh	JMJD2A Tudor	BAZ2B inh	G9a inh
CC(=O)Nc1cccc(-c2nc3ccccc3c(=O)o2)c1	19%	58%	13%	-9%	1%	11µM*
CN(C)c1ccc(N=Cc2nc(-c3ccccc3)oc2O)cc1	-2%	4%	-9%	-28%	-10%	-11%[0.0925 µM]
O=C1c2ccccc2C(=O)N1C1CCCCC1	-9%	83%	7%	-1%	-6%	8%
O=C(NCSc1ccnc(SCNC(=O)c2ccccc2)n1)c1ccccc1	-19%	29%	3%	-30%	-9%	4µM*
Cc1noc(C)c1C(=O)N1CCC2(CCCN(c3ccncc3)C2)CC1	7%	x	x	x	x	3%[12.7 µM]
COc1ccc(Cl)cc1C(=O)NNC(=O)c1nn(C)c(=O)c2ccccc12	x	41%	13%	-17%	x	x
CCS(=O)(=O)c1cc([N+](=O)[O-])c(Sc2ccccc2NC(C)=O)s1	0.45µM*	-26%	x	20µM*	-18%	1.1µM*
COc1cc(/C=C2/C(=O)NN(c3ccc(F)cc3)C2=O)cc(Cl)c1O	45µM*	u	x	32µM*	32µM*	28µM*
CCCCC/C=C\C/C=C\C/C=C\CCCCCCC(=O)NCCCC(=O)O	22%	x	x	x	x	x
COC(=O)CCCSc1nccn1-c1ccccc1	5%	27%	-4%	-18%	u	45µM*
CCOC(=O)N1CCN(C(=O)CS(=O)Cc2nc(-c3ccc(OC)c(OC)c3)oc2C)CC1 (stereo not given)	2%	6%[57 µM]	x	-3%	-4%	0%
O=C(COC(=O)c1ccccc1O)NCCCc1ccccc1	-9%	4%	x	79µM*	20%	-32%
COc1cc(-c2nc3sccn3c2Nc2c(C)cccc2C)ccc1O	x	u	x	56µM*	12%	8%[59 µM]
COc1ccc(C(=O)Nc2ccc(Cl)cc2C(=O)N2CCCC(C)C2)cc1OC (stereo not given)	4%	-8%	0%	-10%	10%	3%
O=C1CCCC2=C1C(c1ccc3c(c1)OCO3)c1c([nH]n(-c3ccccc3)c1=O)N2 (stereo not given)	4%	-4%	-6%	-23%	-4%	40µM*
CS(=O)(=O)N1CCCC(C(=O)Nc2ccccc2)C1 (stereo not given)	8%	32%	1%	-8%	2%	x
Cc1nn(-c2ccccc2)c(=S)c2ccccc12	-23%	37%	-12%	7%	u	13µM*
